# Measured values from article PMC10156912.
# Experiments:
# PHD finger protein 12 = PHD finger protein 12 (UniProt Q96QT6); assay: other; cross-linking mass spectrometry; other
# Histone deacetylase 2 = Histone deacetylase 2 (UniProt Q92769); assay: cross-link between two proteins; cross-linking mass spectrometry
# Chain of Histone deacetylase 2 (Q92769 whole entry): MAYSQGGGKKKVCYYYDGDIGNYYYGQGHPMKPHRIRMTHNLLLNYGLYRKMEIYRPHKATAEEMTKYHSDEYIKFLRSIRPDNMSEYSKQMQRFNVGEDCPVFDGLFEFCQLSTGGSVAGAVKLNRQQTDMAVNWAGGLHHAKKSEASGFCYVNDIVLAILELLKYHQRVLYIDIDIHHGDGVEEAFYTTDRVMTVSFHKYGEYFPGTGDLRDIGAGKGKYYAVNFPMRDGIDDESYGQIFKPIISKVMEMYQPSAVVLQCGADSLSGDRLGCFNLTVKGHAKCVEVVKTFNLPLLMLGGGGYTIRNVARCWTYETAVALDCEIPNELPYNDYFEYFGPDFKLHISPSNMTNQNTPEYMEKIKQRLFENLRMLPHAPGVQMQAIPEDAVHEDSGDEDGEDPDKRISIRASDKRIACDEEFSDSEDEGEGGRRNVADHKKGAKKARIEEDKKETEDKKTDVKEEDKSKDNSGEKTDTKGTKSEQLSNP
# Chain of PHD finger protein 12 (Q96QT6 whole entry): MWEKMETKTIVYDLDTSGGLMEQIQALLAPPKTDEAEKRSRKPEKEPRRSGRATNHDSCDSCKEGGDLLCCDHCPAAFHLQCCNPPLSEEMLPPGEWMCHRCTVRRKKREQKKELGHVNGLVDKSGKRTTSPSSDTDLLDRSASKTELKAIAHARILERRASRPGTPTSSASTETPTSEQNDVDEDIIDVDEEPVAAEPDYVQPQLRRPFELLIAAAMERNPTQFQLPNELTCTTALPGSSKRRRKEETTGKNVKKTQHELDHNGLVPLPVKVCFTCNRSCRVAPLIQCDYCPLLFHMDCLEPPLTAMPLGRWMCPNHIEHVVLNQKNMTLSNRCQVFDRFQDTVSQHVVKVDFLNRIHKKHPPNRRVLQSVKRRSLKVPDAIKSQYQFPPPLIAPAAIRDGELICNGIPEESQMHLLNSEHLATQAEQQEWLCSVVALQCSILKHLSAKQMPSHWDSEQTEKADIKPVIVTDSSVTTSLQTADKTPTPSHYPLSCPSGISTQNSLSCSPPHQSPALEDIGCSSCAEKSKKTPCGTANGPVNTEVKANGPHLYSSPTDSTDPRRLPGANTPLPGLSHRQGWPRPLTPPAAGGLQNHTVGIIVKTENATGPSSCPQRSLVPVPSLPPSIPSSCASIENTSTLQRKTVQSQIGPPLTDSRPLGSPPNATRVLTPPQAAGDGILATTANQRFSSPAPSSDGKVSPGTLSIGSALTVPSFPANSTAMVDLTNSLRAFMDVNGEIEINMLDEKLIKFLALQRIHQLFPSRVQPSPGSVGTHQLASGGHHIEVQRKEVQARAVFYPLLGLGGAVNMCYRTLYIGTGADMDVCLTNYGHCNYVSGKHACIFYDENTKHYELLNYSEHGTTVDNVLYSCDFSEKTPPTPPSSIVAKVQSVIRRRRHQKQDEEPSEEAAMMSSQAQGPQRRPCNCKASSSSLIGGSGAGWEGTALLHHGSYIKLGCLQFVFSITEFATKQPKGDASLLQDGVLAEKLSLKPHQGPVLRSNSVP
substance,measurement,setting,value
"Paired amphipathic helix protein Sin3b, O75182",listed as a hit,PHD finger protein 12,yes
same,listed as a hit,Histone deacetylase 2,yes
